High-throughput results from PubChem.
An excerpt weighted towards active compounds, which were near 1.7% of everything screened.
CHT PAM = allosterically activates the human high affinity choline transporter; Q9GZV3; CHT-expressing cells, membrane potential dye, choline EC20; stronger effect = higher value; LV-AA mutant CHT in HEK293 cells; B-score at 10 µM; actives 0.49% (n = 310,000);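 active = initial fluorescence not abnormally high and integrated response B-score, plate-corrected, over 3 SD above library mean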
Target sequence (Q9GZV3 whole entry, looked up): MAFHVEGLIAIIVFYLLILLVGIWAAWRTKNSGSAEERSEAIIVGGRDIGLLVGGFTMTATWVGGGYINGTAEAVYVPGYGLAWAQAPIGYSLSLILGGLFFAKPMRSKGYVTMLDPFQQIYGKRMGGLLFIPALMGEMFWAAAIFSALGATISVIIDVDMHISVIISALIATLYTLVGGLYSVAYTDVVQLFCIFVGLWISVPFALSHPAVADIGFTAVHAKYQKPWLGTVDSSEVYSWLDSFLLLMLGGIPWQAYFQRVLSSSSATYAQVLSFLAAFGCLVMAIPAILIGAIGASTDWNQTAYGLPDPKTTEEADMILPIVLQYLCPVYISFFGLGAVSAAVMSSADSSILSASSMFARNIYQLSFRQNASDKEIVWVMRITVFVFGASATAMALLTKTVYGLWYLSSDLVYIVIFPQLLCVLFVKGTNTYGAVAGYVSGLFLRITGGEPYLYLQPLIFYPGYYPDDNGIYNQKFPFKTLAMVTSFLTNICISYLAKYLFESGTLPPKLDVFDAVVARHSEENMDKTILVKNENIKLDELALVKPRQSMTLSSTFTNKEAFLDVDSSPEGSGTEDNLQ
MIN6 prolif = MIN6 beta-cell proliferation induction. actives 0.29% (n = 330,000). proliferation, % at 10 µM. MIN6 cells proliferation, ATPlite luminescence, 48 h; cells starved in 0.2% serum; 100% = growth in 10% serum. AID 2380;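 active = compounds whose signal lies at least 3.5 SD above the mean of all wells on their plate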;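 note: 0% = DMSO-treated cells in low-serum medium and 100% = 10% serum control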
H9c2 TAG inh = inhibitors of triacylglycerol accumulation; actives 0.66% (n = 230,000); H9c2 cells, Nile Red lipid (TAG) fluorescence; cells loaded with 200 µM oleic acid; inhibition, % at 12.5 µM;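 active = pattern-corrected inhibition of lipid staining of at least 50% with the nuclear-stain viability signal not falling by more than 50%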;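 note: 0% = DMSO wells and 100% = triacsin C control wells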
CHT block = inhibitors of human choline transporter CHT; Q9GZV3; CHT-expressing cells, membrane potential dye, choline response; stronger effect = lower value; B-score at 10 µM; actives 0.86% (n = 310,000);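 active = B-score over 3 SD under the library average, and starting fluorescence ratio not unusually high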;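 note: choline stimulus applied at its EC90 after an EC20 pre-addition; B-score computed on integrated fluorescence ratio after choline addition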
TAG conf = triacylglycerol accumulation inhibition, confirmation | inhibition, % at 12.5 µM | AID 651629 | shares compounds with H9c2 TAG inh | H9c2 lipid accumulation, Nile Red fluorescence; cells loaded with 200 µM oleic acid | actives 71% (n = 990);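 active = mean inhibition across replicates of 40% or more; inactive = mean inhibition below 40%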;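 note: plate controls were DMSO only wells for no effect and Triacsin C treated wells for full effect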
* hit, by the source's call; i = inactive; x = not tested or not shown.

SMILES | CHT PAM | MIN6 prolif | H9c2 TAG inh | CHT block | TAG conf
C=CCOc1ccc(-c2nc3c(c(=O)[nH]c(=O)n3CCCC)n2C)cc1Br | i | 0 | x | i | x
Cc1ccc2c(c1)N(CC(=O)NCCCN1C(C)CCCC1C)C(=O)c1cccnc1O2 (centres undefined) | i | 4 | -5 | i | x
Nc1c(C(=O)CSc2nccn2-c2cccc(F)c2)c(=O)[nH]c(=O)n1C1CC1 | x | -4 | 3 | x | x
CCCCn1nc2cc(C(=O)NCc3cc(C(F)(F)F)cc(C(F)(F)F)c3)ccc2c1OCC | i | -3 | 13 | i | x
CC1=CC(C)(C)Nc2ccc(OC(=O)C(Cc3ccccc3)N3C(=O)c4ccccc4C3=O)cc21 (centres undefined) | i | -4 | -43 | i | x
CCN(CC)C(=O)[C@H]1C[C@H](CC(=O)NCCCn2ccnc2)C(=O)N2CCc3c([nH]c4cc(CCC(=O)N(C)C)ccc34)[C@]12C | x | x | 53* | x | -10
O=C(CSc1ccc(F)cc1)Nc1ccc2c(c1)C(=O)NC2=O | i | -4 | x | i | x
CCCCN(C)C(=O)c1ccc(Nc2nc(C(N)Cc3ccc(C(F)(F)F)cc3)cs2)nc1 (centres undefined) | x | x | 56* | x | 71*
CC(C)C[C@H]1CNC(=S)N1CC1CCCN1C[C@H](CC(C)C)N1C[C@H](CC(C)C)N(CCc2ccccc2)C1=S (some centres undefined) | x | x | 74* | x | 82*
CCC(C(=O)Nc1cccc(C(=O)O)c1)c1ccccc1 (centres undefined) | i | -1 | -13 | i | x
O=C(COC(=O)c1ccccc1NCCO)Nc1cccc(S(=O)(=O)NC2=NCCCCC2)c1 | i | -5 | 4 | i | x
CC1(C(=O)NCc2cccs2)Cc2c(-c3ccc4c(c3)OCO4)ccnc2O1 (centres undefined) | x | x | 54* | x | 52*
COC(CNC(=O)CCc1c(C)nc2c(c(C)nn2-c2ccc(C)cc2)c1C)OC | i | -7 | x | i | x
COc1ccc(-c2csc(NC(=S)NC(=O)/C=C/c3ccco3)n2)cc1Br | i | -3 | 79* | i | 87*
Cc1cc(N/N=C/c2ccc(F)cc2)nc(-n2nc(C)cc2C)n1 | i | -3 | 57* | i | 53*
COc1ccc(COc2ccccc2C(=O)Nc2ccccn2)cc1[N+](=O)[O-] | i | -1 | x | i | x
Cc1cc(S(=O)(=O)NCc2ccccc2)ccc1OCC(=O)NCc1ccncc1 | i | 0 | 10 | i | x
Cc1ccc(NC(=O)c2nc[nH]c2C(=O)NCCCCCNC(=O)OC(C)(C)C)cc1 | x | -2 | x | x | x
CC1C=Cc2ccccc2N1C(=O)c1ccccc1 (centres undefined) | i | -1 | x | i | x
O=C(/C=C/c1ccccc1)Oc1cccc2cccnc12 | i | 2 | 50* | i | -5
CCOC(=O)c1c(C)[nH]c(C(C)=O)c1C | i | 1 | 14 | i | x
COc1ccc2nc(SCC(=O)N3CC(=O)Nc4ccccc43)c(C#N)cc2c1 | i | -4 | 54* | i | 39
CCSc1nnc(NC(=O)C(C(F)(F)F)C(F)(F)F)s1 | i | -5 | x | i | x
CC(C)(C)c1csc(NC(=O)c2cccs2)n1 | i | -1 | 73* | i | 34
CC1CCN(CCNC(=S)Nc2ccc(Cl)cc2)CC1 | i | -3 | 2 | i | x
SMILES | CHT PAM | MIN6 prolif | H9c2 TAG inh | CHT block | TAG conf
Cc1nc(C)c(C(=O)Nc2ccc(Oc3ccccc3)cc2)o1 | i | -4 | x | i | x
O=C(NC1CCCCC1)c1ccc(S(=O)(=O)N2CCOCC2)cc1 | i | -2 | x | i | x
CCCCSc1nc2ccc(Nc3nc(N4CCOCC4)nc(N4CCOCC4)n3)cc2s1 | i | -4 | 80* | i | 97*
COC(=O)c1ccc(Oc2cc(C)nc(SC)n2)cc1 | i | -1 | 51* | i | 41*
CC(C)C[C@H]1CNC(=S)N1CC1CCCN1C[C@H](CC(C)C)N1C[C@H](CC(C)C)N(CC2CCCCCC2)C1=S (some centres undefined) | x | x | 62* | x | 55*
O=C(N/N=C/c1ccc2c(c1)OCO2)c1cc(-c2ccncc2)nc2ccccc12 | i | -2 | 54* | i | 67*
CCCCNC(=O)CSc1nc2ccc(Nc3nc(N4CCOCC4)nc(N4CCOCC4)n3)cc2s1 | i | -1 | 57* | i | -3
N/C(=N\OC(=O)c1cnn(-c2ccccc2)c1C(F)(F)F)c1ccc(C(F)(F)F)cc1 | i | -3 | 6 | i | x
Cc1cc(N2CCOCC2)n2nc(C)c(-c3ccccc3)c2n1 | i | -1 | 60* | i | 46*
O=C(Nc1ccccc1)c1ccc(NCC2CCCO2)c(S(=O)(=O)N2CCOCC2)c1 (centres undefined) | i | -1 | 66* | i | 46*
O=C(c1ccoc1)N1CCN(c2cc(-c3ccncc3)nc3cc(-c4cccc(Cl)c4)nn23)CC1 | x | x | 63* | x | 49*
Cc1cc(C)cc(-n2c3ccc(NC(=O)Cc4cccc5ccccc45)cc3c(=O)n2C)c1 | x | x | 51* | x | 50*
CCN(CC)CCOC(=O)/C=C/c1ccccc1 | i | 2 | 1 | i | x
COc1ccccc1-n1c(=O)c(C#N)c(-c2ccc([N+](=O)[O-])cc2)c2cc(C(=O)c3cc(F)ccc3O)cnc21 | i | -3 | -15 | i | x
COc1ccc(CCNC(=O)Cc2cc(OCc3ccccc3)c(OC)cc2[N+](=O)[O-])cc1OC | i | -2 | 63* | i | 33
CCCCNC(=O)C1(C)CCCCN1C(=O)c1cc2ccccc2s1 (centres undefined) | x | x | -21 | x | x
O=C1NC(c2cccc3ccccc23)Nc2ccc(Cl)cc21 (centres undefined) | x | x | 52* | x | 36
Cc1ccc(NC(=O)c2nc[nH]c2C(=O)NCCCCCCNC(=O)c2[nH]cnc2C(=O)Nc2ccc(C)cc2)cc1 | x | -6 | 109* | x | 95*
COc1ccc(N2CCN(c3ncnc4scc(-c5ccc(C)cc5)c34)CC2)cc1 | i | -4 | x | i | x
COc1cc(C(=O)OCCCN(C)C)cc(OC)c1OC | i | -1 | -4 | i | x
CCN(CC(=O)Nc1c(F)cccc1F)C(=O)C1CCN(S(=O)(=O)c2ccccc2C(=O)OC)CC1 | x | x | 8 | x | x
COc1cc(OC)cc(-c2sc3ccc(OC)cc3c2C#CC2(N)CCCCC2)c1 | x | -6 | 9 | x | x
CNc1ncnc2c1ncn2[C@H]1CN(Cc2ccncc2)C[C@@H](CO)O1 | x | x | 20 | x | x
